The assay addresses HNRNPC (UniProt P07910). The conditions noted are these: DSSO, in cells.

Take HNRNPR, O43390: the cross-linked residues result is “K374 - K8”.

(Values after publication PMC13423814.)
